Our source for the z-score and composite z-score values is PubChem BioAssay.

A short description of test [1]: optical density shifts of acrAB sulA E. coli – strain DRC41, OD650, 48 h, E. coli filamentation inducer project, primary screen (AID 1152).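 Also: E. coli MC1000 strain DRC41 lacking acrAB efflux pump and sulA.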 Conditions: higher = more signal, called active from +8 up or from −8 down.
A short description of test [2]: probe aLefty1 binding on compound microarray – biochemical, small-molecule microarray, 635/667 nm fluorescence, primary screen (AID 1153).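 Also: score merges spot fluorescence with signal-to-noise ratio from the scanned slide images.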 Conditions: higher = more signal.
The nature of test [3]: plasmodial surface anion channel blockers, osmotic lysis – cell-based, P. falciparum Indochina, OD700, 1 h, primary screen (AID 1154). Conditions: P. falciparum Indochina infected RBC osmotic lysis, higher = more signal, called active from +8 up or from −8 down.
The nature of test [4]: plasmodial surface anion channel blockers, osmotic lysis – cell-based, P. falciparum Indochina, OD700, 2 h, primary screen (AID 1155).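 Also: lysis reports solute entry through the parasite surface anion channel PSAC.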 Conditions: P. falciparum Indochina infected erythrocytes, higher = more signal, called active from +8 up or from −8 down.
Test [5] can be described thus: changes in parasitized red cell lysis, either direction – P. falciparum Indochina, OD700, 3 h, PSAC antagonist project, primary screen (AID 1156). Conditions: P. falciparum-infected erythrocytes, osmotic lysis, higher = more signal, called active from +8 up or from −8 down.
Test [6] can be described thus: plasmodial surface anion channel blockers, osmotic lysis – cell-based, P. falciparum Indochina, OD700, 18 h, primary screen (AID 1157). The following applies: P. falciparum Indochina infected erythrocytes, osmotic lysis OD700, 18 h; higher = more signal, called active from +8 up or from −8 down.
A short description of test [7]: S6 kinase pathway phospho-S6 level changes – cell-based, A549, cytoblot, luminescence, serum-stimulated, primary screen (AID 1158).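 Also: serum-stimulated A549 lung adenocarcinoma cells; signal is phosphorylated S6 detected by cytoblot immunostaining with HRP secondary.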 Conditions: 5 h, higher = more signal.
For test [8], the target named is NADPH oxidase 2 (Homo sapiens) (UniProt P04839). The experiment in a line: compounds shifting NOX2 Amplex Red fluorescence – cell-based, HEK293-NOX2, PMA-stimulated, NOX inhibitor project, primary screen (AID 1159). Also: test concentration not given here. The following applies: 45 min, higher = more signal, called active from +8 up or from −8 down.
Sequence of NADPH oxidase 2 (Homo sapiens) (P04839 whole entry, looked up): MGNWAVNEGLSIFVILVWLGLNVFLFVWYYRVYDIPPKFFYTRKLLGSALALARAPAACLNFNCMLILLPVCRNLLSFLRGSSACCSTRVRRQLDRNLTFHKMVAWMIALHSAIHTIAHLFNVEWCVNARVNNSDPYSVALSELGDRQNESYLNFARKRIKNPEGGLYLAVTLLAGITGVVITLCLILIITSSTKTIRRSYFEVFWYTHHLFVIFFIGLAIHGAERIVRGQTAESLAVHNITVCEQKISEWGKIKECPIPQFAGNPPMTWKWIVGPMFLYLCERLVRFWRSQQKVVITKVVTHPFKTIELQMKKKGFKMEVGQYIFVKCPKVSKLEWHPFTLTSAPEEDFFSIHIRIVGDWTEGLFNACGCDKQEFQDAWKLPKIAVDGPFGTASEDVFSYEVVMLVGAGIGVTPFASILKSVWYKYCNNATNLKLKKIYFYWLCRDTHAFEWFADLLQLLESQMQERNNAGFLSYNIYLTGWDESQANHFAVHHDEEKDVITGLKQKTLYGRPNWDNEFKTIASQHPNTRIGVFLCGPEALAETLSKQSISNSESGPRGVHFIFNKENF
In test [9] the target is NADPH oxidase 4 (Homo sapiens) (UniProt Q9NPH5). Put plainly: compounds shifting NOX4 Amplex Red fluorescence – cell-based, HEK293-NOX4, tetracycline-induced, NOX inhibitor project, primary screen (AID 1160). Conditions: HEK293-NOX4, Amplex Red H2O2 fluorescence, 45 min; higher = more signal, called active from +8 up or from −8 down.
Sequence of NADPH oxidase 4 (Homo sapiens) (Q9NPH5 whole entry, looked up): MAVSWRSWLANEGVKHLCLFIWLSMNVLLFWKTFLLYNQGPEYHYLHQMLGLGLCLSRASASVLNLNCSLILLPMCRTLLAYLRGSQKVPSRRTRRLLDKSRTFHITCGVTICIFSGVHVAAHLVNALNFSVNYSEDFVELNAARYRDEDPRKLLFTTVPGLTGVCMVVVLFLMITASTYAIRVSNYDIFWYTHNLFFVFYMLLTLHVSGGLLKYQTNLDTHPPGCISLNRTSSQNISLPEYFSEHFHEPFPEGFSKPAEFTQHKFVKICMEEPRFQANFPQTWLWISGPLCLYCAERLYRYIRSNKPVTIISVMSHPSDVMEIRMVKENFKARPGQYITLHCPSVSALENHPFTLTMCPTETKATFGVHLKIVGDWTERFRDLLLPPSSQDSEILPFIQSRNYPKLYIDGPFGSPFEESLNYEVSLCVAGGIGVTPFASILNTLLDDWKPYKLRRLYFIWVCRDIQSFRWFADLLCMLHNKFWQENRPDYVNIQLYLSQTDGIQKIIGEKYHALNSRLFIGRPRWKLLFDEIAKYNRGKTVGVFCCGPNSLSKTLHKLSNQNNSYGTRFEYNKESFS
The target of test [10] is NADPH oxidase 5 (Homo sapiens) (UniProt Q96PH1). Put plainly: compounds shifting NOX5 Amplex Red fluorescence – cell-based, HEK293-NOX5, NOX inhibitor project, primary screen (AID 1161). Conditions: HEK293-NOX5, ionomycin, 45 min, higher = more signal.
Sequence of NADPH oxidase 5 (Homo sapiens) (Q96PH1 whole entry, looked up): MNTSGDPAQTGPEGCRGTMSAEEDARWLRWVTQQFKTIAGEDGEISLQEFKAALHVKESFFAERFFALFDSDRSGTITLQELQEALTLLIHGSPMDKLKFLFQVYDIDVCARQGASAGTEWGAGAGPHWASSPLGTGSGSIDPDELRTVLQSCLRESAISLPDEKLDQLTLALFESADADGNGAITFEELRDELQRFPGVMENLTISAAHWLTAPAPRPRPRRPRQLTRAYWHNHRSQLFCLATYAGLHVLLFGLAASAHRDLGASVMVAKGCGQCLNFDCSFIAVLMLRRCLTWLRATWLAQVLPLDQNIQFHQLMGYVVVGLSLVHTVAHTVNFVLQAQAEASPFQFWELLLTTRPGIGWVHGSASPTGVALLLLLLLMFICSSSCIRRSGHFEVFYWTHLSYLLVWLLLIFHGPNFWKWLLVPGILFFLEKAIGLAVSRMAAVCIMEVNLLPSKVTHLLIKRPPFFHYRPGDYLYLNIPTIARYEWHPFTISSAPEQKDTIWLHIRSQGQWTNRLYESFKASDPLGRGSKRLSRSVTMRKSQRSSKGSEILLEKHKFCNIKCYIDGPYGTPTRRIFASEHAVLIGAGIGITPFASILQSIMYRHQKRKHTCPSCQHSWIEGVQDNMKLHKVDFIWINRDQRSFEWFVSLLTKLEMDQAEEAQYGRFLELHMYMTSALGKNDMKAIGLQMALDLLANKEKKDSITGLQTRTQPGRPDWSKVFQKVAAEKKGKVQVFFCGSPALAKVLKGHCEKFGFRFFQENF
The nature of test [11]: compound effects on lung adenocarcinoma cell viability – A549, calcein-AM fluorescence, 48 h, basal, profiling panel (AID 1162). Also: test concentration not given here. Conditions: higher = more signal.
The nature of test [12]: compound effects on differentiated 3T3-L1 adipocyte viability – cell-based, 3T3-L1 adipocytes, calcein-AM fluorescence, 48 h, basal, profiling panel (AID 1163). Also: test concentration not given here. The following applies: 3T3-L1 adipocytes viability, higher = more signal.
The nature of test [13]: compound effects on hepatocellular carcinoma cell viability – HepG2, calcein-AM fluorescence, 48 h, basal, profiling panel (AID 1164). Also: test concentration not given here. Conditions: higher = more signal.
Test [14] is described as follows: compound effects on multiple myeloma cell viability – MM1S, calcein-AM fluorescence, 48 h, basal, profiling panel (AID 1165).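 Also: viability of MM1S multiple myeloma cells under basal unstimulated conditions; test concentration not given here.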 The following applies: higher = more signal.
Test [15] can be described thus: calcein-AM signal in unstimulated myeloma cells – cell-based, calcein-AM fluorescence, 48 h, PK04 Diversity Set, profiling panel (AID 1166).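 Also: cells grown under basal conditions without added stimulus; test concentration not given here.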 The following applies: RPMI8226 myeloma viability, higher = more signal.
Test [16] in a line: JC-1 mitochondrial signal, unstimulated HepG2 cells – cell-based, JC-1 fluorescence, 24 h, 100 nL compound, profiling panel (AID 1167). Also: test concentration not given here. Conditions: HepG2 mitochondrial potential, higher = more signal.
A short description of test [17]: JC-1 mitochondrial signal, unstimulated adipocytes – cell-based, JC-1 fluorescence, 3T3-L1 adipocytes, 24 h, 100 nL compound, profiling panel (AID 1168). Also: test concentration not given here. The following applies: JC-1 mitochondrial fluorescence, higher = more signal, called active from +8 up or from −8 down.
The nature of test [18]: JC-1 mitochondrial signal, unstimulated myeloma cells – cell-based, JC-1 fluorescence, RPMI8226, 24 h, 100 nL compound, profiling panel (AID 1169). Also: test concentration not given here. The following applies: JC-1 mitochondrial potential fluorescence, higher = more signal.
The nature of test [19]: JC-1 mitochondrial signal, unstimulated MM1S myeloma – cell-based, JC-1 fluorescence, 24 h, 100 nL compound, profiling panel (AID 1170). Also: test concentration not given here. Conditions: MM1S mitochondrial potential, higher = more signal.
Test [20] in a line: resazurin metabolic signal in A549 cells – cell-based, resazurin fluorescence, 24 h, PK04 Diversity Set, profiling panel (AID 1171). Also: test concentration not given here. The following applies: A549 viability, higher = more signal, called active from +8 up or from −8 down.

Calls of active or inactive are those of the source.

`COCCCNC(=O)[C@@H]1c2ccccc2C(=O)N(Cc2ccccc2C(F)(F)F)[C@H]1c1ccc(CO)cc1`: the z-score in [1] is 0.938 (inactive); in [3] it was 1.14 (inactive); in test [4], 0.165 (inactive); in test [5], 0.0034 (inactive); in [6], -0.0633 (inactive); in test [7], 0.0987. In addition, the z-score was -0.214 (inactive) in test [8]; 0.732 (inactive) in test [9]; 0.498 in [10]; 2.1 in [11]; 1.29 in test [12]; 1 in [13]. In addition, the z-score was 0.7 in [14]; 0.237 in test [15]; 2.55 in test [16]; -0.0216 (inactive) in [17]; -0.213 in [18]; 0.872 in test [19]. The z-score in test [20] was 1.8 (inactive). The same compound had a composite z-score in test [2] of -0.198.
As for `C=C(/C=C/CNS(=O)(=O)c1ccc(C)cc1)[C@H](O)[C@H]1CCCN1S(=O)(=O)c1ccccc1[N+](=O)[O-]`, the z-score in [1] is 0.611 (inactive); in test [3], 11.5 (active); in [4], 1.43 (inactive); in test [5], 0.643 (inactive); in test [6], 0.647 (inactive); in test [7] it was 0.229. The z-score in test [8] was -0.358 (inactive); in [9] it was -1.6 (inactive); in test [10], -1.6; in test [11], 0.623; in test [12], 0.581; in test [13], -0.291. Also, the z-score in [14] is -1.28; in [15], -0.264; in test [16], -1.79; in test [17], -0.221 (inactive); in test [18] it was -0.525; in [19] it was -0.0633. Further, the z-score in test [20] is 0.594 (inactive). The compound further yielded a composite z-score in test [2] of -0.185.
For the compound `COCCOC(=O)N1C(=O)[C@@]2(c3cc(C#CC4(O)CCCCCC4)ccc31)[C@H](C(N)=O)[C@H]1C(=O)O[C@H](c3ccccc3)[C@H](c3ccccc3)N1[C@@H]2c1ccc(O)cc1`, the z-score in test [1] is -0.342 (inactive); in test [3], 1.7 (inactive); in [4] it was -0.269 (inactive); in test [5], 2.21 (inactive); in test [6], -0.125 (inactive); in test [7] it was -0.0551. Besides, the z-score was 0.649 (inactive) in [8]; 0.547 (inactive) in test [9]; 0.85 in [10]; 1.47 in test [11]; 0.521 in test [12]; 0.412 in test [13]. Further, the z-score in test [14] was -2.88; in test [15], -3.95; in test [16] it was -0.0298; in test [17] it was -0.62 (inactive); in test [18], -0.522; in [19], -1.25. The z-score in test [20] was 0.394 (inactive). In test [2], this compound returned a composite z-score of -0.0186.
For `C=CC[C@H](OC(=O)Nc1ccc(OC)cc1)c1ccc(O)c2ccccc12`, the z-score in test [1] was -0.326 (inactive); in test [3], 5.07 (inactive); in [4], 0.919 (inactive); in [5] it was -0.0585 (inactive); in test [6], 0.328 (inactive); in test [7] it was -0.93. In addition, the z-score was -6.04 (inactive) in test [8]; -1.58 (inactive) in test [9]; -0.343 in test [10]; -1.39 in test [11]; -1.07 in test [12]; -3.1 in [13]. The z-score in test [14] is -2.8; in [15], -4.26; in [16], -2.68; in test [17], -1.05 (inactive); in test [18], -1.02; in test [19], -2.15. In [20], the z-score was -0.745 (inactive). This compound also returned a composite z-score in [2] of 0.122.
For `C=C[C@@H](COC(C)=O)NS(=O)(=O)c1ccc(Br)cc1`, the z-score in test [1] is 0.032 (inactive); in test [3], -0.0045 (inactive); in test [4], -0.446 (inactive); in test [5] it was -0.123 (inactive); in test [6], 0.0804 (inactive); in test [7] it was -0.0771. The z-score in [8] is -0.34 (inactive); in [9] it was -0.487 (inactive); in test [10] it was -0.833; in test [11], 0.0976; in test [12] it was -0.342; in [13], 1.04. In addition, the z-score in test [14] is -2.08; in test [15] it was -1.74; in test [16] it was -0.742; in [17], -0.195 (inactive); in test [18] it was -0.0875; in test [19], -0.259. In test [20], the z-score is -1.82 (inactive). The compound also returned a composite z-score in [2] of -0.0464.
As for `C=C(C(=O)CC[C@H](OC(=O)c1cccnc1)c1ccc(CO)o1)C(C)C`, the z-score in [1] was -0.92 (inactive); in test [3], 1.73 (inactive); in [4], -0.115 (inactive); in test [5], -0.158 (inactive); in test [6], -0.0363 (inactive); in test [7] it was -0.143. Besides, the z-score in [8] is 0.637 (inactive); in [9], 0.123 (inactive); in test [10] it was -0.0889; in [11], -0.242; in test [12], -0.449; in test [13], -0.676. Also, the z-score is -0.66 in [14]; 0.202 in [15]; -2 in [16]; -1.78 (inactive) in [17]; 0.322 in test [18]; -0.458 in test [19]. For the same compound, in test [20], the z-score was -0.361 (inactive). Besides, the composite z-score in test [2] is 0.333.
For the compound `C=CCOC(=O)[C@H]1[C@@H]2C(=O)O[C@@H](c3ccccc3)[C@@H](c3ccccc3)N2[C@@H](c2ccc(OCCOC(=O)[C@H]3C[C@H]4C(=O)N[C@@H](CCCC[N+](C)(C)C)C(=O)N4[C@H]3c3cccc(OCCO)c3)cc2)[C@]12C(=O)Nc1ccc(I)cc12`, the z-score in test [1] was 0.039 (inactive); in test [3] it was 3.12 (inactive); in [4] it was 2.53 (inactive); in [5], 1.58 (inactive); in [6], 1.68 (inactive); in test [7], 0.4. The z-score in [8] was 0.822 (inactive); in test [9] it was 0.0287 (inactive); in test [10] it was 0.14; in test [11], -0.319; in test [12], -0.0546; in [13], 1.67. Besides, the z-score in test [14] was 0.596; in test [15], 0.532; in test [16] it was -2; in [17], -0.124 (inactive); in test [18], -0.51; in test [19], -1.31. Also, the z-score in test [20] is 0.134 (inactive). Also, the composite z-score in [2] was -0.17.
For `C=CCC(OC(C)=O)[C@@H]1[C@@H](N(Cc2cc3ccccc3o2)C(=O)c2ccc(C)cc2)c2cc(OCCCO)ccc2N1C(=O)Cc1ccc2ccccc2c1` (stereo not given in full), the z-score was 2.52 (inactive) in test [1]; 1.49 (inactive) in test [3]; 0.434 (inactive) in test [4]; -0.884 (inactive) in test [5]; 0.283 (inactive) in [6]; 0.866 in test [7]. Further, the z-score is 0.597 (inactive) in test [8]; 0.921 (inactive) in test [9]; 2.32 in test [10]; 2.34 in test [11]; 0.133 in test [12]; 1.18 in [13]. In addition, the z-score was -0.623 in [14]; -0.802 in test [15]; 3.42 in test [16]; -0.577 (inactive) in test [17]; 0.0031 in test [18]; 0.718 in [19]. The z-score in test [20] was 1.65 (inactive). Moreover, in [2], the composite z-score is -0.103.
For the compound `CO[C@H]1O[C@H](CO)[C@@H](OC(=O)Nc2ccccc2-c2ccccc2)[C@H](OC(=O)Nc2ccc3c(c2)OCO3)[C@@H]1OC(=O)Nc1ccc2c(c1)OCO2`, the z-score in [1] was -0.609 (inactive); in test [3], 15.3 (active); in [4], 2.72 (inactive); in test [5] it was 1.22 (inactive); in test [6], 1.11 (inactive); in [7], -0.0176. Further, the z-score in test [8] was 0.878 (inactive); in test [9], -0.722 (inactive); in test [10], -1.49; in test [11], 0.105; in test [12], -1.46; in [13], -1.05. Besides, the z-score in test [14] was -1.49; in test [15], -1.84; in [16] it was -0.467; in test [17], 1.34 (inactive); in [18], -0.363; in test [19] it was -0.263. Also, in test [20], the z-score was -1.77 (inactive). Besides, in [2], the composite z-score amounted to 0.658.
